ADAM10 inh – inhibitors of human ADAM10. O14672. recombinant ADAM10, EDANS/DABCYL FRET peptide cleavage, 3 h. inhibition, % at 7 µM. 0.62% of 370,000 active. AID 720582;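 active = inhibition above a per-campaign cutoff equal to the mean of compounds falling between control-based bounds plus 3 SD, cut at about 20% in these data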;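 also: 0% = DMSO wells while the 100% control is not disclosed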
FAS TE block – blocks the thioesterase domain of human fatty acid synthase. P49327. recombinant FAS-TE, OMFH fluorogenic substrate, fluorescence endpoint. inhibition, % at 15 µM. 0.67% of 360,000 active. AID 602261;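 active = compounds whose normalised, plate-corrected inhibition of enzyme fluorescence in the single-dose primary screen is 50% or more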;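 also: 0% = DMSO with enzyme and 100% = substrate without enzyme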
GRIN3A LBD mod – NR3A (human) ligand-binding domain modulation | NR3A LBD differential scanning fluorimetry, Tm shift; 0% = protein alone, 100% = glycine-bound protein | 2.5% of 340,000 active | Tm shift relative to glycine control, % at 25 µM;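 active = melting temperature shift of at least 10% of the positive control shift, at one fixed dose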
KLK7 zymogen act – proKLK7 (human) activation, primary screen. activation, % at 7 µM. AID 652039. P49862. purified proKLK7, EDANS-DABCYL substrate fluorescence; 100% is mature enzyme control, 0% vehicle. 0.9% of 370,000 active;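 active = activation above the mean of all tested compounds plus 3 SD, computed per campaign excluding outliers beyond control limits, cut at about 13% in these data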
ADAM17 inh – ADAM17 inhibition, QFRET primary screen; inhibition, % at 6.95 µM; P78536; 0.83% of 370,000 active; recombinant ADAM17, EDANS/DABCYL FRET peptide cleavage;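 active = inhibition above the mean of compounds lying between control limits plus 3 SD, set per campaign, cut at about 8.5% in these data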;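 also: 0% = DMSO-only wells as the low control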
Target sequence (P78536 215-824 limits assumed): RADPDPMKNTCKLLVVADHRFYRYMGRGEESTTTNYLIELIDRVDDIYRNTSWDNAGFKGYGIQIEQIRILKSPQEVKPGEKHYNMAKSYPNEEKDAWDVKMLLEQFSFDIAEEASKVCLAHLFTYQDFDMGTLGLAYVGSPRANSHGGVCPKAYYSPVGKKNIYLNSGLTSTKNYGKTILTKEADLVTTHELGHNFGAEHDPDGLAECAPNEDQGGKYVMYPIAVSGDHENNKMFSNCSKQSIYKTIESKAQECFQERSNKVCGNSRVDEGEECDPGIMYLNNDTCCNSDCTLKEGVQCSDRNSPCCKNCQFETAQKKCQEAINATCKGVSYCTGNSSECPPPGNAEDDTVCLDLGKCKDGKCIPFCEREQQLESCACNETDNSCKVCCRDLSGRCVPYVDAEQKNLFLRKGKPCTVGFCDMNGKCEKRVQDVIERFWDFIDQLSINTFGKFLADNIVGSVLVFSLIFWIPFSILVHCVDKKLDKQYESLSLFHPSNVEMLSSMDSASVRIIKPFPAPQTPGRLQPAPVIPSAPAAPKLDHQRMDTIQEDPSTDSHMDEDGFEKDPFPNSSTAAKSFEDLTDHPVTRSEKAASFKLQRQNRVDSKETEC
An asterisk follows results filed as active; · = no result given. This is a sample that favours compounds with a hit; in the whole collection about 4.6% have one here.

SMILES	ADAM10 inh	FAS TE block	GRIN3A LBD mod	KLK7 zymogen act	ADAM17 inh
COCC(=O)N1C[C@H]2CON(C)[C@H]2C[C@H]1c1cccc(-c2cc(Cl)cc(Cl)c2)c1	-6.5	·	·	0.8	-4.7
COC(=O)[C@]1(C#N)CC(=O)N(Cc2ccc(Cl)cc2)[C@@H]1c1ccccc1	-0.2	·	·	-0.3	-0.3
CC(=O)Nc1ccc2ccccc2c1	·	-6.6	-0.1	·	·
Cc1cccc2cc3c(N)c(C(=O)Nc4ccc(N5CCOCC5)cc4)sc3nc12	0.5	18.0	13.6*	0.2	-2.1
Cc1ccccc1N/N=C/c1sc(=O)n(Cc2cccc(C(=O)O)c2)c1Cl	-4.8	-10.5	-0.8	0.3	-2.0
COc1ccc(CN(C2CC2)S(=O)(=O)c2ccccc2Br)cc1	1.7	27.7	12.7*	0.4	5.8
Cc1ccc(NC(=S)N2CCOCC2)c(C)c1	-3.8	-7.0	16.2*	-0.4	-3.8
COc1ccccc1NC(=O)c1ccc(NC(=O)COC(=O)C2(C)CC2(Cl)Cl)cc1 (stereo unspecified)	16.1	22.3	25.3*	0.7	6.0
C=CCn1c(Cc2cccs2)nnc1SCC(=O)c1ccc2ccccc2c1	-5.5	7.5	15.7*	0.2	-4.8
CCn1cc(S(=O)(=O)NCCc2ccccc2OC)cn1	-1.3	-1.5	11.4*	0.2	-3.7
COC(=O)[C@]12CCCCC=C1N(Cc1ccc(OC)cc1)C(=O)[C@@H]2CC(=O)N1CCOCC1	-1.0	·	·	0.5	1.4
COc1cc(/C=C2\SC(=N)N(c3ccc(F)cc3)C2=O)ccc1O	-5.8	-5.0	26.6*	0.2	-0.1
CCOc1ccc(C(=O)NCc2ccccc2)cc1Br	5.0	7.3	11.8*	0.0	2.2
COc1cc(/C=C/c2ccc3cccc([N+](=O)[O-])c3n2)ccc1OCC#N	11.0	53.3*	9.5	-1.7	6.6
CC(C)CNS(=O)(=O)/C=C/c1ccc(F)cc1CNC(=O)OC(C)(C)C	1.7	·	·	0.3	0.0
Cc1cc(C)nc(N/N=C/c2ccccc2OCc2ccccc2)n1	-1.7	3.6	12.2*	0.2	-1.1
COCCNC(=S)N(CCc1c(C)[nH]c2ccc(F)cc12)Cc1ccc(C)cc1	11.3	26.2	10.3*	-0.6	4.7
O=C(CSc1nc2ccc(Cl)cc2[nH]1)Nc1ccc2c(c1)CCC2	13.0	10.6	20.7*	0.4	5.2
O=S(=O)(c1ccccc1)c1cnc(-c2ccccc2)nc1N1CCCC1	-4.3	13.0	-0.9	0.2	1.9
Cc1ccc(C)c(S(=O)(=O)Nc2ccc(C(=O)N3CCCCC3)cc2)c1	-7.1	-1.0	14.4*	0.8	-3.3
COc1ccc(-c2c(-c3ccc(S(C)(=O)=O)cc3)sc3ccc(OC)cc23)cc1	-110.6	21.6	-0.9	-15.1	-27.2
Cc1cc(OC(C)CCN2CCC(C(O)(c3ccccc3)c3ccccc3)CC2)ccc1Br (stereo unspecified)	8.8	·	·	-0.4	3.6
CCOC(=O)c1cc(-c2ccccc2)sc1NC(=O)COC(=O)c1ccc(Cl)c(S(N)(=O)=O)c1	·	1.5	11.4*	·	·
CCOC1=C2[C@@H](CN(S(=O)(=O)c3ccc(C)cc3)[C@H]2c2cccc3ccccc23)[C@H]2C(=O)N(CC)C(=O)[C@H]2C1	-2.8	24.3	·	0.3	-0.3
Cc1noc(C)c1S(=O)(=O)N(C)C[C@H]1Oc2c(NC(=O)Nc3ccc(C(F)(F)F)cc3)cccc2C(=O)N([C@H](C)CO)C[C@@H]1C	0.8	43.1	10.5*	-0.6	0.8
SMILES	ADAM10 inh	FAS TE block	GRIN3A LBD mod	KLK7 zymogen act	ADAM17 inh
C=CCN1[C@@H](C)COc2cccc(N3CCCC3)c2S1(=O)=O	-5.8	·	·	0.5	-1.0
COc1ccc(NC(=O)c2ccc(CN(c3cc(Cl)ccc3C)S(=O)(=O)c3ccccc3)cc2)cc1OC	4.1	62.2*	2.0	0.2	1.9
CC(=O)Nc1cccc(C(=O)/C=C/c2ccc(N(C)C)cc2)c1	-9.3	-10.9	18.3*	1.6	-1.2
CCCCCCCCN1C(=O)[C@@H](CC(=O)N2CCCC2)C[C@@]2(C(=O)OC)C1=C[C@H](C1CCCC1)O[C@@H]2C	1.1	·	·	-0.1	-2.1
COc1cccc(NC(=O)NC2CCCCN(Cc3ccc(C)cc3)C2=O)c1 (stereo unspecified)	3.7	·	·	0.5	1.5
Cc1ccc(-n2c(SCc3cccc(F)c3)nnc2-c2cccc(C)c2)cc1	0.1	·	·	-0.5	3.6
O=C(Nc1nc2ccccc2s1)C1CC(=O)N(c2ccc(Br)cc2)C1 (stereo unspecified)	18.9	19.4	15.6*	0.1	7.6
Cc1[nH][nH]c(=O)c1C(c1ccccc1[N+](=O)[O-])C(C#N)C#N (stereo unspecified)	-23.9	-8.1	-0.5	-1.7	-12.4
CCn1c2ccccc2c2cc(/C=N/NC(=O)c3ccncc3)ccc21	-6.6	3.8	-0.8	1.3	-1.7
COc1ccc(N2CSC3=C(C#N)C(c4cccs4)CC(=O)N3C2)cc1 (stereo unspecified)	4.2	-12.5	18.6*	-0.1	-3.2
S=C(NCCc1ccccc1)N/N=C/c1cccc(Cl)c1Cl	3.9	29.0	0.5	-0.6	0.6
Cc1cc(C(=O)O[C@@H]2CCC[C@]3(C(=O)N(Cc4ccccc4)c4ccccc43)[C@H]2NC(=O)CCc2ccccc2)no1	-0.2	·	·	0.1	-1.4
N#CCC(=O)Nc1ccc(C(=O)OC(C(=O)Nc2cc(C(F)(F)F)ccc2Cl)c2ccccc2)cc1 (stereo unspecified)	15.3	34.9	28.6*	0.5	5.7
O=C(CSc1nnc(-c2cccnc2)n1-c1ccc(Cl)cc1)Nc1cccc2ccccc12	-5.7	·	·	0.3	0.1
Cn1cc(C(=O)N/N=C/c2ccc3c(c2)OCO3)c2ccccc21	-11.2	6.1	2.9	1.0	-3.1
CC1CN(Cc2ccccc2)c2nc3c(c(=O)[nH]c(=O)n3C)n2C1 (stereo unspecified)	-5.8	-7.7	28.8*	-0.8	-4.5
COc1ccccc1NS(=O)(=O)c1cc(NC(=O)C(C)(C)C)ccc1N1CCOCC1	5.7	5.3	1.0	0.4	0.5
Cc1onc(-c2c(Cl)cccc2Cl)c1C(=O)Nc1ccc2c(c1)OCCO2	-6.2	6.6	0.4	-0.1	0.7
COC(=O)[C@]12C[C@H](CC(=O)NCC34CC5CC(CC(C5)C3)C4)C(=O)N(Cc3cccc4ccccc34)C1=C[C@H](C(C)(C)C)O[C@@H]2C	2.2	·	·	0.6	-1.5
Cc1ccc(/C=C2\SC(=S)N(C(Cc3ccccc3)C(=O)O)C2=O)cc1 (stereo unspecified)	-1.9	13.5	24.1*	0.0	-0.9
COc1cc(OC)cc(C(=O)Nc2nnc(NC(=S)Nc3ccccc3)s2)c1	·	8.6	25.7*	·	·
O=C(COC(=O)c1cc([N+](=O)[O-])ccc1N1CCOCC1)NC1CCS(=O)(=O)C1 (stereo unspecified)	-6.9	15.9	1.0	-0.2	-3.2
COC(=O)C[C@@H]1CC[C@H]2[C@@H](COc3ccc(NC(=O)NC(C)C)cc3C(=O)N2C)O1	-0.9	·	·	-0.2	-2.8

Screening data: PubChem BioAssay, several laboratories
